Bioassay records deposited in PubChem BioAssay by several laboratories.
The list is not random: actives were taken first. Their share in the collection is about 2.6%.
PABP FP inh = PABP poly(A) RNA binding inhibitors, primary screen, biochemical, fluorescence polarization, uHTS. Polyadenylate-binding protein 1 (Homo sapiens), P11940. calls only at 35 µM. 290,000 compounds, 1% hits. AID 2014, 2009;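 also: calls also rest on retests at 20 µM and on dose response follow-up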
Target sequence (P11940 whole entry, looked up): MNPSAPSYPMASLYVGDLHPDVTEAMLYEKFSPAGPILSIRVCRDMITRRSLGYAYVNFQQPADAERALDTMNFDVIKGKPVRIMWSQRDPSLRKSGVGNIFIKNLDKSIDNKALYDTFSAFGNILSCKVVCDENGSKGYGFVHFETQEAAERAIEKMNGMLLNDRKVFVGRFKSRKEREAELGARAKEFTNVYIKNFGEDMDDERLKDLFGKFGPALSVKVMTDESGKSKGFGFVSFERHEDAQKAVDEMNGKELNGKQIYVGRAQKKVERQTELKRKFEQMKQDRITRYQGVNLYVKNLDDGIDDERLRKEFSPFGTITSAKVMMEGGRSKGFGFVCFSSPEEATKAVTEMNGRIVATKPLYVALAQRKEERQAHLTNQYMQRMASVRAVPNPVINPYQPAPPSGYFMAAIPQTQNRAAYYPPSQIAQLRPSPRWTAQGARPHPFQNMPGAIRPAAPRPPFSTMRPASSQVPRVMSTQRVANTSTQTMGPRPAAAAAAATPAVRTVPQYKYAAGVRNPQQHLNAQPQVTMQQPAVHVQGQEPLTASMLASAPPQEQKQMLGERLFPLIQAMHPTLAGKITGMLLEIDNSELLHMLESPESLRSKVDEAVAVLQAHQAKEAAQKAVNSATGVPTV
eIF4H inh = human eIF4H binding inhibitors, primary screen, translation initiation inhibitor project, biochemical, uHTS, fluorescence polarization | Eukaryotic translation initiation factor 4H (Homo sapiens), Q15056 | eIF4H fluorescence polarization binding assay | inhibition, % at 35 µM | 290,000 compounds, 0.94% hits | AID 2012, 2009;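 also: calls also rest on retests at 20 µM and on dose response follow-up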
ABCB6 inh 2 = ABCB6 transporter inhibitors, primary screen, K562-ABCB6 cells, flow cytometry, MLPCN library. ATP-binding cassette sub-family B member 6 (Homo sapiens), Q9NP58. 360,000 compounds, 0.19% hits. K562-ABCB6 porphyrin accumulation, 1 h; active compounds read low. fluorescence ratio to DMSO, % at 10 µM;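 active = fluorescence ratio to DMSO below 75%, the collection mean minus 3 SD; inconclusive = too few cells collected in the well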;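 also: signal is porphyrin accumulated inside mitochondria; 100% equals median channel fluorescence of DMSO control wells; lower ratio means ABCB6 inhibition with less porphyrin fluorescence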
MLLE-PAM2 inh = inhibitors of PABP1 MLLE–PAM2 peptide binding, primary screen, biochemical, fluorescence polarization, FITC-PAM2, GST-MLLE. 360,000 compounds, 0.36% hits. AID 588489, 2011. inhibition, % at 20 µM; in the data active = inhibition above about 35%, passing the limit was not always enough;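 also: plate controls were DMSO wells with GST-MLLE for no effect and wells lacking GST-MLLE protein for full effect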
AI-2 QS mod = Vibrio harveyi AI-2 quorum sensing modulators, primary screen, JMH597 strain, luminescence/OD600 ratio. Vibrio harveyi JMH597 AI-2 luminescence/OD600 ratio, 9 h; active compounds read low; strain lacks LuxN and CqsS sensors; 0 = neutral-control median. activity change, % at 7.5 µM. 300,000 compounds, 0.4% hits; in the data active = activity change below about -75%, passing the limit was not always enough; inconclusive = no clear call, values can overlap the other calls;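 also: luminescence divided by OD600 gain over 9 h not by final OD600 alone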
PHOSPHO1 block = PubChem AID 1565; Phosphoethanolamine/phosphocholine phosphatase (Homo sapiens), Q8TCT1; recombinant PHOSPHO1, absorbance phosphatase assay; inhibition, % at 13.3 µM; 290,000 compounds, 1.1% hits; in the data active = inhibition above about 60%
* hit, by the source's call; i = inactive; u = inconclusive; x = no result shown; + = active, no number; ! = repeats disagree. Unless noted, no rule for the calls is given here.

SMILES	PABP FP inh	eIF4H inh	ABCB6 inh 2	MLLE-PAM2 inh	AI-2 QS mod	PHOSPHO1 block
O=c1cc(C(F)(F)F)c2cc3c4c(c2o1)CCCN4CCC3	+	u	168.0	i	22.7	7.2
COc1ccc2c(c1)NP(=S)(Oc1ccccc1)N2 (configuration not stated)	+	89.2*	100.0	31.6	-9.0	-102.1
O=c1[nH]c(=O)n(CCC2=CCCCC2)c(O)c1/C=N/Nc1cccc2ccccc12	+	u	124.0	2.7	5.1	-24.7
CC/C(=N\Nc1cccc2ccccc12)c1c(O)[nH]c(=O)[nH]c1=O	i	54.1*	102.0	-9.2	27.9	3.1
O=c1[nH]c2ccccc2n1C1CCN(C(CCc2ccccc2)c2nnnn2C2CCCC2)CC1 (configuration not stated)	x	x	92.0	-8.5	x	x
O=C1c2ccccc2-c2cc3ccccc3cc21	x	x	97.0	46.2*	x	x
CCOC(=O)[C@]12Cc3ccc4ccccc4c3[C@H]1N(Cc1ccccc1)C(=O)c1ccccc12	x	x	98.0	x	x	x
COC(=O)[C@@H]1N=C(c2ccc(OC)cc2)O[C@]12C(=O)N(C)c1cccc(Cl)c12	x	x	96.0	x	x	x
Cc1ccc(-n2c(O)c(C=Nc3ccc(S(=O)(=O)N(C)C)cc3)c(=O)[nH]c2=O)cc1	+	u	88.0	-3.2	24.0	40.4
Cn1c[n+](C)cc1C(O)c1ccccc1 (configuration not stated)	+	7.3	106.0	-140.2	0.5	96.3*!
CCOC(=O)[C@]12Cc3cc(Cl)ccc3[C@H]1N(C1CCCCC1)C(=O)c1ccccc12	x	x	101.0	x	x	x
COc1ccc2[nH]c(C)c(CCNCc3cc(OC)c4c(c3)OCO4)c2c1	x	x	103.0	-1.4	x	x
C=C1C(=O)OC2CCN3CC=C(COC(=O)C(C)(O)C4(CO4)C1C)C23 (configuration not stated)	x	x	107.0	0.4	x	x
Cn1ncnc2c(=O)n(C)c(=O)nc1-2	i	-4.1	112.0	-2.1	-80.9*	78.7*
CCOC(=O)c1c(N)n(CCN2CCCCC2)c2nc3ccccc3nc12	+	94.5*	101.0	-12.4	12.0	-6.0
Cc1cc(/C=C2\C(=O)NC(=O)N(c3ccccc3)C2=O)c(C)n1-c1ccc(C(=O)O)c(Cl)c1	+	99.5	101.0	10.0	9.2	30.2
C=CCN1C(=O)/C(=C/c2cc(C)n(-c3ccccn3)c2C)C(=O)NC1=S	+	u	99.0	-14.2	12.4	0.1
COc1ccc(CN2C(=O)NC(=O)/C(=C/c3cc(OC)c(OC)c(OC)c3)C2=O)cc1	+	u	97.0	19.0	7.0	51.2
Cc1cc(/C=C2\C(=O)NC(=O)N(c3ccc(F)cc3)C2=O)c(C)n1-c1cccc(C(=O)O)c1	+	70.4	98.0	-6.3	12.8	22.0
COC(=O)[C@@H]1N=C(c2ccc(OC)cc2)O[C@]12C(=O)N(C)c1ccc(Cl)cc12	x	x	89.0	x	x	x
COc1ccc(CN2C(=O)NC(=O)/C(=C/c3ccoc3)C2=O)cc1	u	u	100.0	-104.2	18.6	36.4
O=c1[nH]c2ccccc2n1C1CCN(C(c2cccs2)c2nnnn2-c2ccc3c(c2)OCCO3)CC1 (configuration not stated)	x	x	89.0	3.2	x	x
CNC(=O)CSP(=S)(OC)OC	x	x	94.0	40.2*	x	x
CSCCC(c1nnnn1C(C)(C)C)N1CCC2(CC1)C(=O)NCN2c1ccccc1 (configuration not stated)	x	x	99.0	-7.0	x	x
CCCCn1c(NS(=O)(=O)c2ccccc2)c(C(=O)OCC)c2nc3ccccc3nc21	+	+	99.0	-4.4	22.2	83.4*
O=C(Cc1ccccc1)N1CCN(Cc2ccc(Cl)cc2)CC1	x	x	87.0	-6.2	x	x
CC(C)(C)NS(=O)(=O)c1ccc(OCC(=O)N2CCN(Cc3ccccc3)CC2)cc1	i	0.4	94.0	4.8	-1.0	60.1*
CCc1ccccc1N1C(=O)NC(=O)/C(=C\c2cc(C)n(C)c2C)C1=O	u	66.0*	100.0	-4.2	14.4	-7.4
